Measurements published in PubChem BioAssay AID1159580 (chemical genetic matrix, 2015).
Among all 5,500 compounds or so, about 2,000 (36%) were called active. Roughly 18% stayed inconclusive and do not appear here. Some of the results follow. A number with no mark means an inactive call. Rule as the data show it: active = normalized growth mostly below about 0.91 (no sharp cut-off); inconclusive = no clear call, values can overlap the other calls; inactive = mostly above about 0.92.

Assay: chemical genetic growth profiling, strain panel (AID 1159580);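 also: tested at 20 µM; growth read once vehicle control cultures reached saturation at 30 °C; 1 = growth at the plate median or of vehicle wells; lower values mean less growth of the strain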
Conditions: growth OD

For `Cc1ccc2c(c1)CC[C@H]1CC(=O)CC[C@]21C`, which normalized growth (S. cerevisiae deletion strains, locus YKL009W, strain mrt4, hits give low values) is on record?
Its normalized growth is 0.982.

What about the normalized growth (S. cerevisiae deletion strains, locus YKL068W, hits give low values) of the same compound?
The normalized growth was 0.991.

What about the normalized growth (S. cerevisiae deletion strains, locus YKL085W, strain MDH1 (second series), hits give low values) of the same compound?
The normalized growth was 0.973.

And the normalized growth (S. cerevisiae deletion strains, locus YKL085W, strain MDH1, hits give low values)?
The normalized growth was 0.973.

What about the normalized growth (S. cerevisiae deletion strains, locus YKL160W, strain elf1, hits give low values) of the same compound?
Its normalized growth is 1.01.

And the normalized growth (S. cerevisiae deletion strains, locus YKL190W, strain CNB1, hits give low values)?
Its normalized growth is 0.997.

And the normalized growth (S. cerevisiae deletion strains, locus YKR001C, strain vps1, hits give low values)?
Its normalized growth is 0.953.

And the normalized growth (S. cerevisiae deletion strains, locus YKR026C, strain gcn3, hits give low values)?
Its normalized growth is 1.01.

And the normalized growth (S. cerevisiae deletion strains, locus YKR091W, strain srl3, hits give low values)?
The normalized growth was 1.

And the normalized growth (S. cerevisiae deletion strains, locus YLL001W, strain dnm1, hits give low values)?
Its normalized growth is 0.999.

What about the normalized growth (S. cerevisiae deletion strains, locus YLL026W, hits give low values) of the same compound?
Its normalized growth is 1.01.

And the normalized growth (S. cerevisiae deletion strains, locus YLL041C, strain sdh2, hits give low values)?
The normalized growth was 0.991.

What about the normalized growth (S. cerevisiae deletion strains, locus YLR027C, strain aat2, hits give low values) of the same compound?
Its normalized growth is 0.989.

What about the normalized growth (S. cerevisiae deletion strains, locus YLR039C, strain RIC1, hits give low values) of the same compound?
Its normalized growth is 0.925.

What about the normalized growth (S. cerevisiae deletion strains, locus YLR058C, strain SHM2, hits give low values) of the same compound?
Its normalized growth is 0.998.

And the normalized growth (S. cerevisiae deletion strains, locus YLR102C, strain apc9, hits give low values)?
The normalized growth was 0.983.

And the normalized growth (S. cerevisiae deletion strains, locus YLR113W, strain HOG1, hits give low values)?
The normalized growth was 0.975.

What about the normalized growth (S. cerevisiae deletion strains, locus YLR221C, strain rsa3, hits give low values) of the same compound?
The normalized growth was 0.995.

What about the normalized growth (S. cerevisiae deletion strains, locus YLR258W, strain gsy2, hits give low values) of the same compound?
The normalized growth was 1.

What about the normalized growth (S. cerevisiae deletion strains, locus YLR262C, strain YPT6 (second series), hits give low values) of the same compound?
Its normalized growth is 0.942.

And the normalized growth (S. cerevisiae deletion strains, locus YLR262C, strain YPT6, hits give low values)?
The normalized growth was 0.917.

And the normalized growth (S. cerevisiae deletion strains, locus YLR268W, strain sec22, hits give low values)?
Its normalized growth is 1.01.

What about the normalized growth (S. cerevisiae deletion strains, locus YLR320W, strain mms22, hits give low values) of the same compound?
Its normalized growth is 0.977.

What about the normalized growth (S. cerevisiae deletion strains, locus YLR330W, strain CHS5, hits give low values) of the same compound?
Its normalized growth is 0.991.

And the normalized growth (S. cerevisiae deletion strains, locus YLR342W, strain FKS1 (second series), hits give low values)?
Its normalized growth is 0.94.

And the normalized growth (S. cerevisiae deletion strains, locus YLR342W, strain FKS1, hits give low values)?
Its normalized growth is 0.997.

What about the normalized growth (S. cerevisiae deletion strains, locus YLR357W, strain rsc2, hits give low values) of the same compound?
Its normalized growth is 1.01.

What about the normalized growth (S. cerevisiae deletion strains, locus YLR370C, strain arc18, hits give low values) of the same compound?
Its normalized growth is 1.02.

What about the normalized growth (S. cerevisiae deletion strains, locus YLR371W, strain rom2, hits give low values) of the same compound?
Its normalized growth is 0.972.

And the normalized growth (S. cerevisiae deletion strains, locus YLR384C, strain iki3, hits give low values)?
Its normalized growth is 1.01.

And the normalized growth (S. cerevisiae deletion strains, locus YLR418C, strain cdc73, hits give low values)?
The normalized growth was 0.923.

And the normalized growth (S. cerevisiae deletion strains, locus YML016C, strain PPZ1, hits give low values)?
Its normalized growth is 0.984.

What about the normalized growth (S. cerevisiae deletion strains, locus YML032C, strain rad52, hits give low values) of the same compound?
Its normalized growth is 0.972.

What about the normalized growth (S. cerevisiae deletion strains, locus YML120C, strain ndi1, hits give low values) of the same compound?
Its normalized growth is 0.986.

And the normalized growth (S. cerevisiae deletion strains, locus YML124C, strain tub3, hits give low values)?
Its normalized growth is 0.98.

What about the normalized growth (S. cerevisiae deletion strains, locus YMR058W, strain fet3, hits give low values) of the same compound?
The normalized growth was 1.01.

What about the normalized growth (S. cerevisiae deletion strains, locus YMR078C, strain ctf18, hits give low values) of the same compound?
Its normalized growth is 0.969.

What about the normalized growth (S. cerevisiae deletion strains, locus YMR125W, strain sto1, hits give low values) of the same compound?
Its normalized growth is 1.

What about the normalized growth (S. cerevisiae deletion strains, locus YMR129W, hits give low values) of the same compound?
Its normalized growth is 1.01.

What about the normalized growth (S. cerevisiae deletion strains, locus YMR205C, strain PFK2, hits give low values) of the same compound?
Its normalized growth is 1.

What about the normalized growth (S. cerevisiae deletion strains, locus YMR223W, strain ubp8, hits give low values) of the same compound?
Its normalized growth is 0.966.

And the normalized growth (S. cerevisiae deletion strains, locus YMR231W, strain pep5, hits give low values)?
The normalized growth was 0.997.

What about the normalized growth (S. cerevisiae deletion strains, locus YMR263W, strain SAP30, hits give low values) of the same compound?
Its normalized growth is 1.01.

And the normalized growth (S. cerevisiae deletion strains, locus YMR307W, strain GAS1, hits give low values)?
Its normalized growth is 0.908.

And the normalized growth (S. cerevisiae deletion strains, locus YNL067W, strain RPL9B, hits give low values)?
The normalized growth was 0.999.

And the normalized growth (S. cerevisiae deletion strains, locus YNL071W, strain lat1, hits give low values)?
Its normalized growth is 0.999.

What about the normalized growth (S. cerevisiae deletion strains, locus YNL128W, strain TEP1, hits give low values) of the same compound?
The normalized growth was 1.01.

And the normalized growth (S. cerevisiae deletion strains, locus YNL153C, strain GIM3, hits give low values)?
Its normalized growth is 1.02.

What about the normalized growth (S. cerevisiae deletion strains, locus YNL183C, strain NPR1, hits give low values) of the same compound?
The normalized growth was 0.907.

What about the normalized growth (S. cerevisiae deletion strains, locus YNL209W, strain ssb2, hits give low values) of the same compound?
Its normalized growth is 0.998.

And the normalized growth (S. cerevisiae deletion strains, locus YNL233W, strain BNI4, hits give low values)?
The normalized growth was 0.979.

What about the normalized growth (S. cerevisiae deletion strains, locus YNL248C, strain rpa49, hits give low values) of the same compound?
Its normalized growth is 0.99.

What about the normalized growth (S. cerevisiae deletion strains, locus YNL250W, strain rad50, hits give low values) of the same compound?
Its normalized growth is 0.979.

What about the normalized growth (S. cerevisiae deletion strains, locus YNL271C, strain bni1, hits give low values) of the same compound?
The normalized growth was 0.96.

And the normalized growth (S. cerevisiae deletion strains, locus YNL298W, strain CLA4, hits give low values)?
Its normalized growth is 0.987.

And the normalized growth (S. cerevisiae deletion strains, locus YNL307C, strain MCK1, hits give low values)?
Its normalized growth is 0.889 (active).

What about the normalized growth (S. cerevisiae deletion strains, locus YNL322C, strain KRE1 (second series), hits give low values) of the same compound?
The normalized growth was 1.

What about the normalized growth (S. cerevisiae deletion strains, locus YNL322C, strain KRE1, hits give low values) of the same compound?
The normalized growth was 1.

What about the normalized growth (S. cerevisiae deletion strains, locus YNR049C, strain mso1, hits give low values) of the same compound?
The normalized growth was 1.

What about the normalized growth (S. cerevisiae deletion strains, locus YNR052C, strain pop2, hits give low values) of the same compound?
The normalized growth was 0.976.

What about the normalized growth (S. cerevisiae deletion strains, locus YOL006C, strain TOP1, hits give low values) of the same compound?
Its normalized growth is 0.878.

And the normalized growth (S. cerevisiae deletion strains, locus YOL012C, strain htz1)?
The normalized growth was 1.46.

And the normalized growth (S. cerevisiae deletion strains, locus YOL147C, strain pex11, hits give low values)?
The normalized growth was 0.981.

What about the normalized growth (S. cerevisiae deletion strains, locus YOR001W, strain rrp6, hits give low values) of the same compound?
The normalized growth was 0.981.

And the normalized growth (S. cerevisiae deletion strains, locus YOR061W, strain CKA2, hits give low values)?
The normalized growth was 0.998.

What about the normalized growth (S. cerevisiae deletion strains, locus YOR069W, strain VPS5, hits give low values) of the same compound?
The normalized growth was 0.998.

And the normalized growth (S. cerevisiae deletion strains, locus YOR070C, strain gyp1, hits give low values)?
Its normalized growth is 1.

What about the normalized growth (S. cerevisiae deletion strains, locus YOR080W, strain dia2, hits give low values) of the same compound?
The normalized growth was 0.994.

What about the normalized growth (S. cerevisiae deletion strains, locus YOR083W, strain WHI5, hits give low values) of the same compound?
The normalized growth was 1.

And the normalized growth (S. cerevisiae deletion strains, locus YOR106W, strain vam3, hits give low values)?
The normalized growth was 0.998.

What about the normalized growth (S. cerevisiae deletion strains, locus YOR136W, strain idh2, hits give low values) of the same compound?
Its normalized growth is 0.993.

What about the normalized growth (S. cerevisiae deletion strains, locus YOR144C, strain elg1, hits give low values) of the same compound?
The normalized growth was 0.976.

What about the normalized growth (S. cerevisiae deletion strains, locus YOR184W, strain ser1, hits give low values) of the same compound?
Its normalized growth is 0.895.

What about the normalized growth (S. cerevisiae deletion strains, locus YOR231W, strain MKK1, hits give low values) of the same compound?
The normalized growth was 0.981.

And the normalized growth (S. cerevisiae deletion strains, locus YOR265W, strain rbl2, hits give low values)?
The normalized growth was 1.

What about the normalized growth (S. cerevisiae deletion strains, locus YOR270C, strain vph1, hits give low values) of the same compound?
The normalized growth was 0.889.

And the normalized growth (S. cerevisiae deletion strains, locus YOR290C, strain snf2, hits give low values)?
The normalized growth was 1.01.

What about the normalized growth (S. cerevisiae deletion strains, locus YOR316C, strain cot1, hits give low values) of the same compound?
Its normalized growth is 0.982.

What about the normalized growth (S. cerevisiae deletion strains, locus YPL051W, strain arl3, hits give low values) of the same compound?
Its normalized growth is 1.01.

And the normalized growth (S. cerevisiae deletion strains, locus YPL055C, strain LGE1, hits give low values)?
The normalized growth was 0.99.

What about the normalized growth (S. cerevisiae deletion strains, locus YPL078C, strain atp4, hits give low values) of the same compound?
The normalized growth was 0.993.

And the normalized growth (S. cerevisiae deletion strains, locus YPL106C, strain sse1, hits give low values)?
Its normalized growth is 1.03.

And the normalized growth (S. cerevisiae deletion strains, locus YPL240C, strain hsp82, hits give low values)?
The normalized growth was 1.

What about the normalized growth (S. cerevisiae deletion strains, locus YPL241C, strain CIN2, hits give low values) of the same compound?
Its normalized growth is 0.993.

What about the normalized growth (S. cerevisiae deletion strains, locus YPL256C, strain CLN2, hits give low values) of the same compound?
Its normalized growth is 0.965.

What about the normalized growth (S. cerevisiae deletion strains, locus YPR119W, strain clb2, hits give low values) of the same compound?
The normalized growth was 0.98.

What about the normalized growth (S. cerevisiae deletion strains, locus YPR141C, strain kar3, hits give low values) of the same compound?
Its normalized growth is 0.976.

What about the normalized growth (S. cerevisiae deletion strains, locus YPR163C, strain tif3, hits give low values) of the same compound?
Its normalized growth is 0.974.

And the normalized growth (S. cerevisiae deletion strains, locus YPR167C, strain met16, hits give low values)?
The normalized growth was 0.982.

What about the normalized growth (S. cerevisiae deletion strains, strain wtn01, hits give low values) of the same compound?
The normalized growth was 0.975.

What about the normalized growth (S. cerevisiae strains, strain wild type, hits give low values) of the same compound?
The normalized growth was 0.994.
